Screens: PubChem BioAssay, National Center for Advancing Translational Sciences (NCATS)
G9a inh = G9a (human) methyltransferase inhibition; G9a H3K9 monomethylation, AlphaScreen, 2 h; AID 504332; 350,000 compounds, 8.8% hits; Potency, µM (top dose mostly 102 µM), for the others: at the highest dose activity, negative = inhibition, usual class: inhibitors; Q96KQ7; further: on the % scale 0 is the no-effect control and ±100 the full control effect; nearly all actives have a fitted effect of over 75% in size
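Enzyme 20 nM + cpd, 15 min RT; add b-H3K9 pep 500 nM / SAM 20 uM; 2 h RT; anti-H3K9me1 Ab 0.5 ug/mL + SA donor / anti-rabbit acceptor beads 20 ug/mL each, 10 min; AlphaScreen read.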
JMJD2A Tudor = JMJD2A Tudor domain (human) inhibition; AlphaScreen JMJD2A-Tudor / H3K4me3 peptide binding; 390,000 compounds, 4.4% hits; AID 504339; O75164; Potency, µM (top dose mostly 114 µM), inactives show top-dose activity change, negative = inhibition, most hits filed as inhibitors; further: on the % scale 0 is the no-effect control and ±100 the full control effect; nearly all actives have a fitted effect of over 50% in size
GLS inhibitor = blocks human kidney-isoform glutaminase activity; O94925; GLS enzymatic activity, qHTS titration; Potency, µM (highest dose often 45.5 µM), without a hit: top-dose activity change, negative = inhibition, actives largely listed as inhibitors; 410,000 compounds, 0.21% hits; AID 624170; further: on the % scale 0 is the no-effect control and ±100 the full control effect
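Two-point fluorescence kinetic (t0, 30 min RT) for hKGA; glutamate detected via glutamate oxidase–HRP–Amplex Red. Substrate: 1 mM L-glutamine solution; buffer 45 mM KH2PO4, pH 8.2.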
HP1b binding inh = HP1-beta chromodomain-methylated histone interaction inhibition; AID 540317; Potency, µM (series often up to 114 µM), inactives show at the highest dose activity change, negative = inhibition, usual class: inhibitors; P83916; 390,000 compounds, 0.56% hits; AlphaScreen HP1-beta / biotin-H3K9me3 peptide binding; further: nearly all actives have a fitted effect of over 70% in size
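AlphaScreen: HP1-beta (50 nM) preformed 30 min with biotin-H3(1-18)K9me3 peptide (50 nM) in PBS pH 7.4, 0.01% Tween-20. Compound added for 30 min at RT, then streptavidin donor/nickel chelate acceptor beads (10 ug/mL) for 30 min.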
BAZ2B block = blocks human BAZ2B; AlphaScreen BAZ2B-H3K14Ac peptide displacement; Potency, µM (highest dose often 114 µM), for the others: at the top dose activity change, negative = inhibition, usual class: inhibitors; 360,000 compounds, 4.4% hits; AID 504333; further: on the % scale 0 is the no-effect control and ±100 the full control effect; nearly all actives have a fitted effect of over 60% in size
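Complex of BAZ2B and biotin-H3K14Ac (50 nM apiece) forms over 30 min at RT, then faces library compounds up to 110 uM for another 30 min; AlphaScreen beads added, 20 min dark incubation, luminescence read.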
* marks the source's active call; other numbers are inactive results; [ ] = another dose, or the depositor's remark. Hits are enriched below; roughly 10% of the tested compounds scored in any of these assays. The call rests on the fitted dose curve; in most records, active means well fitted curve in the direction sought with a large enough effect; inconclusive means small, poorly fitted or top-dose-only effect, or another doubt; inactive means no such curve, though single readings can be large; an effect the other way counts as inactive or inconclusive. Potency means the concentration at half of the fitted maximal effect.

Screening Cc1cc2nc3c(=O)[nH]c(=O)nc-3n(CC(O)C(O)C(O)CO)c2cc1C (stereo not given) returned G9a inh 6.3µM* and GLS inhibitor 8%.
Screening CCCCNC(=S)N1CCN(c2nc3ccccc3s2)CC1 returned JMJD2A Tudor -9%, GLS inhibitor 0%, HP1b binding inh 29% and BAZ2B block 0%.
`COc1cccc(Cn2c(=O)cnc3cnc(Nc4ccccc4)nc32)c1` gave G9a inh -46%[0.501 µM].
For COc1ccc(Br)c(C(=O)Nc2cc3c(cc2N2CCCCC2)n(C)c(=O)c(=O)n3C)c1 the results were G9a inh -33%[59 µM], JMJD2A Tudor -20%, GLS inhibitor 18%, HP1b binding inh 3% and BAZ2B block -16%.
CN(C)c1ccc(-c2nc3ccccn3c2Nc2ccc3c(c2)OCCO3)cc1 was read as G9a inh 2.2µM*, JMJD2A Tudor 13µM*, GLS inhibitor 13%, HP1b binding inh inconclusive and BAZ2B block -32%.
Screening COc1cccc(Nc2ccc(C(=O)O)cc2N)c1 returned G9a inh inconclusive, JMJD2A Tudor -14%, GLS inhibitor 3.2µM*, HP1b binding inh -11% and BAZ2B block -30%.
Screening Cc1cc(C(=O)N2CCC2(C)C(=O)NS(=O)(=O)c2cccc(OC(F)F)c2)nn1C (stereo not given) returned GLS inhibitor -4%.
Oc1ccccc1Nc1nc(NCC2CCCO2)c2ccccc2n1 (stereo not given) was read as G9a inh 50µM*, JMJD2A Tudor -32%, GLS inhibitor -5%, HP1b binding inh 3% and BAZ2B block inconclusive.
Screening CNc1cccc(-c2ccc(N3CCN(C)CC3)nc2)n1 returned GLS inhibitor 19%.
`CC1=C(C(=O)N(C)C)CC(CC(=O)NCCCCc2ccccc2)C(=O)N1Cc1ccc(C(C)(C)C)cc1` (stereo not given) gave GLS inhibitor -2%.
Screening Fc1ccc(-[n+]2nc(Nc3ccccc3)sc2-c2c(Cl)cccc2Cl)cc1 returned JMJD2A Tudor 35µM*, GLS inhibitor 3%, HP1b binding inh inconclusive and BAZ2B block 40µM*.
Screening CC(OC(=O)C1=Cc2ccccc2OC1)C(=O)NCC1CCCO1 (stereo not given) returned JMJD2A Tudor 22µM*, GLS inhibitor -22% and HP1b binding inh inconclusive.
For COc1ccc(Cn2cc(CN3CC(N4CC=CC4)CS3(=O)=O)nn2)cc1 (stereo not given) the results were GLS inhibitor 11%.
CC(=O)c1cc(CN2CCC(N3CCC(C(=O)NC(C)C)CC3)CC2)cs1 was read as G9a inh 3%, JMJD2A Tudor -2%, GLS inhibitor -3%, HP1b binding inh 44% and BAZ2B block -1%.
